Laboratory results published in PubChem BioAssay (Tox21).
Inconclusive results are not listed. A call without a number means that no potency is given here. Activity calls are given as the source filed them. Calls follow the shape of the dose curve; as a rule, active = well fitted curve in the direction sought with a large enough effect in the repeat runs; inconclusive = weak or mixed curves; inactive = no such curve, though single readings can be large; an effect the other way counts as inactive or inconclusive.

test system: not listed separately; assay: Caspase-3/7 induction in CHO-K1 cells by small molecules, qHTS cell viability counter screen (AID 1346979); conditions: CellTiter-Fluor fluorescence, 17 h; series mostly up to 92.4 µM; also: nearly all actives have a fitted effect of over 35% in size
How it was run: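 Following a 5hr settling period, CHO-K1 cells at 1,500 per well received DMSO-dissolved compounds. Cell viability was quantified 16hr later by CellTiter-Fluor fluorescence, measured after 1hr with reagent at 37C.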
Potency is read from the fitted curve at half-maximal effect.

SMILES | Potency
C[C@]12CC[C@H]3C(=CCc4cc(O)ccc43)[C@@H]1CCC2=O | 61.1 µM (active)
O=C1NCN(c2ccccc2)C12CCN(CCCC(c1ccc(F)cc1)c1ccc(F)cc1)CC2 | 33.5 µM (active)
Cc1cccc(C)c1NC(=O)CN1CCN(CCCC(c2ccc(F)cc2)c2ccc(F)cc2)CC1 | 29.8 µM (active)

test system: not listed separately; assay: Caspase-3/7 induction in CHO-K1 cells by small molecules, qHTS assay (AID 1346980); conditions: CHO-K1 caspase-3/7 induction, Caspase-Glo luminescence, 17 h; series mostly up to 92.4 µM; also: nearly all actives have a fitted effect of over 15% in size
How it was run: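 Wild-type cells were seeded at 1,500 per well and settled 5 hr at 37 C, 5% CO2, then exposed to DMSO-dissolved compounds for 17 hr. Caspase-Glo 3/7 reagent was added, and luminescence was read after 30min at room temperature.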

SMILES | Potency
CNCC[C@H](Oc1cccc2ccccc12)c1cccs1 | inactive
O=C1Nc2ccc(Cl)cc2[C@@](C#CC2CC2)(C(F)(F)F)O1 | inactive
CC(C)OC(=O)c1cc(C(=O)OC(C)C)cc([N+](=O)[O-])c1 | inactive
CC(C)(c1cc(Br)c(OCCO)c(Br)c1)c1cc(Br)c(OCCO)c(Br)c1 | inactive
N#CSCSc1nc2ccccc2s1 | 6.86 µM (active)
CN1CCN(C2Cc3ccccc3Sc3ccc(Cl)cc32)CC1 (centres undefined) | inactive
C[C@@H]1CC[C@H]2C(C)(C)[C@H]3C[C@@]12CC[C@@]3(C)O | inactive
Cc1c(C)n(Cc2ccccc2)c2ccc(C(=O)OCCN(C)C)cc12 | inactive
CC(C)c1cccc(C(C)C)c1N1C(=O)c2ccc(O)cc2C1=O | inactive
Oc1ccc(-c2ccccc2)c(Cl)c1 | inactive
CCCCCCOc1cc(C)c(O)c(C)c1C | inactive
C[C@]12CC[C@H]3C(=CCc4cc(O)ccc43)[C@@H]1CCC2=O | inactive
S=P(N1CC1)(N1CC1)N1CC1 | inactive
CCCCCCC(C)Nc1ccc(Nc2ccccc2)cc1 (centres undefined) | inactive
CCc1ccc(O)c(C(C)(C)C)c1 | inactive

test system: not listed separately; assay: Caspase-3/7 induction in HepG2 cells by small molecules, qHTS cell viability counter screen (AID 1346981); conditions: CellTiter-Fluor fluorescence, 17 h; series mostly up to 92.4 µM; also: nearly all actives have a fitted effect of over 30% in size
How it was run: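 Wild-type HepG2 cells (2,000/well) were allowed to settle for 5 hr at 37 C, 5% CO2, then dosed with compounds in DMSO by pin transfer. After 16 hr at 37 C, CellTiter-Fluor was added and fluorescence read 1 hr later.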

SMILES | Potency
Brc1ccccc1-c1ccccc1 | inactive
CC(=O)C=O | inactive
Cc1cc2c(C(C)C)c(O)c(O)c(C=O)c2c(O)c1-c1c(C)cc2c(C(C)C)c(O)c(O)c(C=O)c2c1O | 26.6 µM (active)
Cc1c(-c2ccc(O)cc2)n(Cc2ccc(OCCN3CCCCCC3)cc2)c2ccc(O)cc12 | 29.8 µM (active)
Cc1oc(-c2ccccc2)nc1CCOc1ccc(C[C@H](Nc2ccccc2C(=O)c2ccccc2)C(=O)O)cc1 | 43.3 µM (active)
CCCCCCCCCCCCCOP(=O)(O)O | inactive
Clc1cc(Cl)c(-c2c(Cl)c(Cl)cc(Cl)c2Cl)cc1Cl | inactive
C[C@@H]1CC[C@H]2C(C)(C)[C@H]3C[C@@]12CC[C@@]3(C)O | inactive
COC(=O)NCCC[Si](OC)(OC)OC | inactive
O=C1NC2CCCCN2C12CCN(CCCN1c3ccccc3CCc3ccc(Cl)cc31)CC2 (centres undefined) | 29.8 µM (active)
CC=O | inactive
COC(=O)C1=C(C)NC(C)=C(C(=O)OCCCN2CCC(c3ccccc3)(c3ccccc3)CC2)C1c1cccc([N+](=O)[O-])c1 (centres undefined) | 29.8 µM (active)
Oc1ccc(-c2ccccc2)c(Cl)c1 | inactive
S=P(N1CC1)(N1CC1)N1CC1 | inactive
O=C1NCN(c2ccccc2)C12CCN(CCCC(c1ccc(F)cc1)c1ccc(F)cc1)CC2 | 26.6 µM (active)
CCc1ccc(O)c(C(C)(C)C)c1 | inactive
Cc1cccc(C)c1NC(=O)CN1CCN(CCCC(c2ccc(F)cc2)c2ccc(F)cc2)CC1 | 21.1 µM (active)

target: Nuclear receptor subfamily 1 group I member 2 (Homo sapiens) (UniProt O75469); assay: Human pregnane X receptor (PXR) small molecule agonists, qHTS assay (AID 1346982); conditions: PXR-Luc HepG2, CYP3A4 luciferase reporter, 24 h; series mostly up to 92.4 µM; also: nearly all actives have a fitted effect of over 35% in size
Sequence (O75469 whole entry, looked up): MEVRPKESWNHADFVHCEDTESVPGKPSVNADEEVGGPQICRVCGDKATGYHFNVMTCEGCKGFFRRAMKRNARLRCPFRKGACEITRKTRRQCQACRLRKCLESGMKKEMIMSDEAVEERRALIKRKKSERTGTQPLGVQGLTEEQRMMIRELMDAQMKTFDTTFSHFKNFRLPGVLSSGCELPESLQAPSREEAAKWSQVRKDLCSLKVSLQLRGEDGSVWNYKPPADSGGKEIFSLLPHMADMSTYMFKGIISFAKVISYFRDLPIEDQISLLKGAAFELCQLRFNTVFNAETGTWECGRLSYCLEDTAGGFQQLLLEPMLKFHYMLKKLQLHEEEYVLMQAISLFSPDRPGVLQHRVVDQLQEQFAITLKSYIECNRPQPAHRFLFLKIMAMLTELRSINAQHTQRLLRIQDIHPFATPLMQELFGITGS
How it was run: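 PXR-Luc HepG2 cells (CYP3A4 promoter-driven luciferase) were seeded in medium with 5% charcoal-stripped FBS, left 5 hr at 37 C, then exposed to compounds in DMSO for 24 hr. Luminescence was read after ONE-Glo addition.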

SMILES | Potency
CC(=O)C=O | inactive
CCN(CC)CCOC(=O)C1(C2CCCCC2)CCCCC1 | 8.41 µM (active)
CC(C)OC(=O)c1cc(C(=O)OC(C)C)cc([N+](=O)[O-])c1 | 19.8 µM (active)
CC(C)(c1cc(Br)c(OCCO)c(Br)c1)c1cc(Br)c(OCCO)c(Br)c1 | 4.75 µM (active)
Cc1cc2c(C(C)C)c(O)c(O)c(C=O)c2c(O)c1-c1c(C)cc2c(C(C)C)c(O)c(O)c(C=O)c2c1O | inactive
N#CSCSc1nc2ccccc2s1 | 7.7 µM (active)
Cc1c(-c2ccc(O)cc2)n(Cc2ccc(OCCN3CCCCCC3)cc2)c2ccc(O)cc12 | 9.44 µM (active)
CC(C(O)c1ccccc1)N(C)CCOC(c1ccccc1)c1ccccc1 (centres undefined) | 7.5 µM (active)
CCCCCCCCCCCCCOP(=O)(O)O | inactive
CN1CCN(C2Cc3ccccc3Sc3ccc(Cl)cc32)CC1 (centres undefined) | inactive
Clc1cc(Cl)c(-c2c(Cl)c(Cl)cc(Cl)c2Cl)cc1Cl | inactive
C[C@@H]1CC[C@H]2C(C)(C)[C@H]3C[C@@]12CC[C@@]3(C)O | inactive
Cc1ccc(-n2[nH]c(C)c(N=Nc3cccc(-c4cccc(C(=O)O)c4)c3O)c2=O)cc1C | inactive
COC(=O)NCCC[Si](OC)(OC)OC | inactive
O=C1NC2CCCCN2C12CCN(CCCN1c3ccccc3CCc3ccc(Cl)cc31)CC2 (centres undefined) | inactive
CC(NCCC(c1ccccc1)c1ccccc1)c1ccccc1 (centres undefined) | 6.68 µM (active)
COc1ccccc1OCCNCC(O)COc1cccc2[nH]c3ccccc3c12 (centres undefined) | 8.41 µM (active)
CC=O | 4.53 µM (active)
Cc1c(C)n(Cc2ccccc2)c2ccc(C(=O)OCCN(C)C)cc12 | 7.5 µM (active)
CC(C)c1cccc(C(C)C)c1N1C(=O)c2ccc(O)cc2C1=O | 27.3 µM (active)
O[C@@H](c1cc(C(F)(F)F)nc2c(C(F)(F)F)cccc12)[C@H]1CCCCN1 | inactive
CCOC(=O)C1=C(C)NC(C)=C(C(=O)OCC)C1c1ccccc1/C=C/C(=O)OC(C)(C)C | 1.33 µM (active)
Oc1ccc(-c2ccccc2)c(Cl)c1 | 24.3 µM (active)
CCCCCCOc1cc(C)c(O)c(C)c1C | 34.8 µM (active)
C[C@]12CC[C@H]3C(=CCc4cc(O)ccc43)[C@@H]1CCC2=O | 27.3 µM (active)
CCCCCCC(C)Nc1ccc(Nc2ccccc2)cc1 (centres undefined) | 21.7 µM (active)
O=C1NCN(c2ccccc2)C12CCN(CCCC(c1ccc(F)cc1)c1ccc(F)cc1)CC2 | inactive
CCc1ccc(O)c(C(C)(C)C)c1 | inactive
Cc1cccc(C)c1NC(=O)CN1CCN(CCCC(c2ccc(F)cc2)c2ccc(F)cc2)CC1 | inactive
